In article PMC5540273 (PLoS ONE, 2017):

Assays:
Details in all cases: concentration: 1 μM, replicates: in singlicate; n = 1
PDGFRB = system: PDGFRB
PDPK1 = system: PDPK1
PFTAIRE2 = system: PFTAIRE2
PFTK1 = system: T1, PFTK1
T1 construct: gene CDK14

PHKG1 = system: PHKG1
PHKG2 = system: PHKG2
PIK3C2B = system: PIK3C2B
PIK3C2G = system: PIK3C2G
PIK3CA = system: PIK3CA
PIK3CB = system: PIK3CB
PIK3CD = system: PIK3CD
PIK3CG = system: PIK3CG
PIK4CB = system: T2, PIK4CB
T2 construct: gene PI4KB

PIKFYVE = system: PIKFYVE
PIM1 = system: PIM1
PIM2 = system: PIM2
PIM3 = system: PIM3
PIP5K1A = system: PIP5K1A
PIP5K1C = system: PIP5K1C
PIP5K2B = system: PIP5K2B
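Also: KINOMEscan kinase panel screen.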

SMILES | %Inh (PDGFRB) [%] | %Inh (PDPK1) [%] | %Inh (PFTAIRE2) [%] | %Inh (PFTK1) [%] | %Inh (PHKG1) [%] | %Inh (PHKG2) [%] | %Inh (PIK3C2B) [%] | %Inh (PIK3C2G) [%] | %Inh (PIK3CA) [%] | %Inh (PIK3CB) [%] | %Inh (PIK3CD) [%] | %Inh (PIK3CG) [%] | %Inh (PIK4CB) [%] | %Inh (PIKFYVE) [%] | %Inh (PIM1) [%] | %Inh (PIM2) [%] | %Inh (PIM3) [%] | %Inh (PIP5K1A) [%] | %Inh (PIP5K1C) [%] | %Inh (PIP5K2B) [%]
NC(=O)c1sc(-n2cnc3ccccc32)cc1OCc1ccccc1F [GSK1024306] | 2 | 19 | 7 | 6 | 0 | 0 | 0 | 0 | 0 | 0 | 39 | 0 | 0 | 20 | 21 | 0 | 0 | 0 | 53 | 0
Nc1nc(-c2ccc3c(N)n[nH]c3c2)cc(N2CCCCC2)n1 [GSK2228768] | 8 | 94.6 | 1 | 9 | 0 | 0 | 0 | 0 | 0 | 0 | 0 | 0 | 0 | 0 | 0 | 0 | 0 | 0 | 31 | 4
Cl.c1ccc(Cn2ncc3cc(Nc4ncnc5ccccc45)ccc32)cc1 [GW273749] | 0 | 0 | 20 | 14 | 0 | 0 | 16 | 0 | 0 | 7 | 0 | 3 | 0 | 0 | 0 | 0 | 1 | 0 | 11 | 10
Cn1ccc2ncnc(Oc3ccc(NC(=O)Nc4cccnc4)c(Cl)c3)c21 | 99.7 | 0 | 10 | 0 | 15 | 0 | 6 | 19 | 4 | 3 | 8 | 7 | 0 | 0 | 1 | 0 | 0 | 0 | 1 | 35
Clc1cccc(-c2nc(Nc3ccncc3)c3ccccc3n2)c1 [GW873004] | 12 | 4 | 0 | 0 | 0 | 0 | 0 | 0 | 0 | 0 | 0 | 0 | 0 | 61 | 4 | 11 | 0 | 22 | 33 | 0
